# Results published in ChEMBL document CHEMBL3433997, “St. Jude Leishmania screening dataset” (2016).
# Tests used:
# Assay type in all cases: functional
# [1] = molecular target: Solute carrier family 2, facilitated glucose transporter member 1 (Homo sapiens) (UniProt P11166); assay: ST_JUDE_LEISH: Cytotoxicity at 2uM final concentration against transgenic Leishmania Mexicana promastigotes LmGLUT1 that are glucose transport deficient and complemented with the human glucose transporter GLUT1. Activity is measured by DNA content using SYBR green in vitro
# [2] = molecular target: Hexose transporter 1 (Plasmodium falciparum) (UniProt O97467); assay: ST_JUDE_LEISH: Cytotoxicity at 2uM final concentration against transgenic Leishmania Mexicana promastigotes LmPfHT that are glucose transport deficient and complemented with the Plasmodium falciparum hexose transporter. Activity is measured by DNA content using SYBR green in vitro
# [3] = molecular target: Glucose transporter (Leishmania mexicana) (UniProt O61059); assay: ST_JUDE_LEISH: Cytotoxicity at 2uM final concentration against transgenic Leishmania Mexicana promastigotes LmGT2 that are glucose transport deficient and complemented with the L. Mexicana glucose transporter 2. Activity is measured by DNA content using SYBR green in vitro
# Solute carrier family 2, facilitated glucose transporter member 1 (Homo sapiens), sequence (P11166 whole entry): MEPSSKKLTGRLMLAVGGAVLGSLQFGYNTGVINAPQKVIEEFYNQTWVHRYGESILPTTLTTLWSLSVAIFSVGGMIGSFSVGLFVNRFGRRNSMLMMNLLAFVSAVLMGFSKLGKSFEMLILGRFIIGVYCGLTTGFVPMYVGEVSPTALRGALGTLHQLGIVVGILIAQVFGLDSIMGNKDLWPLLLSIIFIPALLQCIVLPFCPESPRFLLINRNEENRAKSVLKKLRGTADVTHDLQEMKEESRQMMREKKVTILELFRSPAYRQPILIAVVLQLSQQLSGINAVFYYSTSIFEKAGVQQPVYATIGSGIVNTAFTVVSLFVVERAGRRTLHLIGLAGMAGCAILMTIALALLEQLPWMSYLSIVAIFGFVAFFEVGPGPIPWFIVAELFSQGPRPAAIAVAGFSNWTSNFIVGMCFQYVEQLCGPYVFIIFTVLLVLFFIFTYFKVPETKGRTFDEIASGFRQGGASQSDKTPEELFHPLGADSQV
SMILES,inhibition [1] [%],inhibition [2] [%],inhibition [3] [%]
Cc1ccc2nc(Cl)c3cc(C(=O)NCCCN4CCCC4)sc3c2c1,8.7,10.2,9.6
COc1cc2c(cc1OCCN1CCC(N3CCCC3)CC1)N(C(=O)/C=C/c1ccccc1Cl)CC2,1.15,2.02,2.99
Cc1ccc(Nc2ccnc(Nc3ccc(F)c(Cl)c3)n2)cc1O,6.74,10.4,2.04
O=C(Nc1cccc(-c2cccc(F)c2)c1)C1CCN(Cc2ccc(O)cc2)CC1,2.54,2.14,2.19
Fc1ccc(Nc2ccnc3cc(-c4cccc(CN5CCCCC5)c4)ccc23)c(Cl)c1,4.23,3.95,3.3
CC(=O)Nc1ccc(S(=O)(=O)Nc2ccc(Nc3nc(C)cc(N(C)C)n3)cc2)cc1,-1.06,0.57,2.61
c1cncc(CN2CCCN(c3ccc4c(c3)CCN(Cc3ccc(-c5ncc[nH]5)cc3)CC4)CC2)c1,1.93,2.7,2.25
CC(=O)c1ccccc1C(=O)N1CCOc2ccc(C(O)C(c3ccccc3)c3ccccc3)cc2C1 (stereo not drawn),0.04,-1.21,-1.21
Cc1cc(C(=O)Nc2ccc3c(c2)CCN3C2CCN(Cc3cccc4cc[nH]c34)C2)no1 (stereo not drawn),2.23,1.71,3.09
CCCCNCc1cc(Cl)c2ccccc2c1O,7.17,7.57,6.58
NC(=O)c1ccccc1OCC(=O)Nc1cccc(-c2cccc(-c3nc4ccccc4[nH]3)c2)c1,0.34,1.07,-4.32
CN1CCN(c2ccc(-c3cc(-c4cc(F)c(F)c(F)c4)cnc3N)cc2)CC1,4.36,1.8,0.2
Cc1ccc2[nH]c(-c3ccc(C=CC(=O)NCc4ccc(Cl)c(Cl)c4)cc3)nc2c1,10.3,9.48,4.93
Cc1cc(N[C@@H](Cc2ccccc2)C(=O)NCc2cccc(F)c2)nc(NCCCOC(C)C)n1,0.45,1.37,1.72
CC(C)CCN(Cc1cncn1Cc1ccccc1F)C(=O)c1cncc(-c2ccccc2)c1,2.26,5.35,3.59
Cc1ccc(S(=O)(=O)n2cc(-c3ccnc(N)c3)c3cc(Br)cnc32)cc1,4.4,4.2,1.4
COc1cccc(CN2CCCN(Cc3cccc(NC(=O)c4cc5ccccc5s4)c3)CC2)c1,3.41,4.66,5.23
CCN(C(=O)c1ccc(NC(=O)c2cccs2)cc1)c1nc2c(C)cccc2s1,1.43,4.28,2.9
COc1ccc2nc(-c3ccc(C(=O)NCCCN4CCN(c5cc(Cl)ccc5OC)CC4)cc3)[nH]c2c1,0.75,0.77,-0.2
CNC(=O)c1cc(Nc2nnc(-c3ccc(C)c(S(=O)(=O)NC4CCCCC4)c3)c3ccccc23)ccc1OC,4,3.11,4.93
N=C(N)c1ccc(Nc2nc(Nc3ccc(-c4ccccc4)cc3)ncc2[N+](=O)[O-])cc1,3.15,3.65,3.44
NCCCN(Cc1ccc(Cl)c(Cl)c1)C(=O)Nc1ccc(Cl)c(Cl)c1,14.3,9.33,10.1
O=C(Nc1ccc(Cl)c(C(F)(F)F)c1)N[C@H]1CCN(CCCCCNC(=O)C2CC2c2ccc(Cl)c(Cl)c2)C1 (stereo partly drawn),-1.57,1.02,-0.67
COc1c(C2CCN(CCCCNC(=O)c3ccc(NC(=O)c4ccc(C#N)cc4)cc3)CC2)ccc2c1CCCC2,1.73,0.65,0.9

SMILES,inhibition [1] [%],inhibition [2] [%],inhibition [3] [%]
CCN(C(=O)NC)C1c2cc(C#N)ccc2OC(C)(C)C1O (stereo not drawn),2.85,1.33,1.87
CN1CCC(c2csc3ccc(NC(=O)Nc4ccc(-c5ccncc5)c5ccccc45)cc23)CC1,-0.99,0.65,2.4
COc1ccc(-c2nc3cc4ccccc4nc3[nH]2)c(OCC(O)CNC(C)C)c1 (stereo not drawn),-1.53,1.33,1.21
Oc1cc(Nc2ccnc3ccc(I)cc23)c(F)cc1Cl,0.49,1.05,-1.45
COC(=O)c1cccc(NC(=O)NC2CCN(c3ccnc(Nc4ccc(OC)cc4)n3)C2)c1 (stereo not drawn),0.29,0.86,0.1
Cc1cccc(NC(=O)c2ccc(C(=O)NC3CCN(CC4CCCCC4)C3)cc2)c1 (stereo not drawn),5.04,3.98,-1.15
O=C(NC1CCN(Cc2ccccc2)CC1)c1cc(-c2ccncc2)c(-c2ccc(Cl)c(O)c2)o1,2.8,1.63,0.77
CCN(CC1CCN(CC2(O)CCOCC2)CC1)c1cc(C)nc(Nc2ccc(Cl)cc2)n1,-1.01,0.27,-0.02
CCC(C)CN1CCN(c2ccc(NC(=O)c3cccs3)cc2)CC1C (stereo not drawn),0.37,0.02,1.01
CCOc1cccc2nc(NCCCNCc3ccc(Cl)c(Cl)c3)cc(NCCCNCc3ccc(Cl)c(Cl)c3)c12,-3.5,-0.94,-0.45
COc1cc(O)c2c(=O)c(OC)c(-c3cccc(Cl)c3OCC(=O)O)oc2c1OC,-2.29,-1.48,-0.46
COc1ccc2nccc([C@@H](O)CN3CCC(NCc4ccc5c(c4)NC(=O)CS5)CC3)c2c1,1.65,4.15,-0.16
COc1ccc(-c2cnc3[nH]cc(-c4ccc(C(=O)O)cc4)c3c2)cn1,-1.03,5.94,0.18
CCC[C@@H]([C@@H](CC1CCCCC1)C(=O)N[C@H](C(=O)Nc1nccs1)C(C)(C)SCCNC(=O)OCC)N(O)C=O,3.35,4.46,4.28
Cc1nc(N)nc(N)c1OCCCOc1cccc(Cl)c1Cl,65.6,65.8,56.7
CN1CCN(c2ncnc3ccc(NC(=O)Nc4ccc(Cl)c(Cl)c4)cc23)CC1,5,2.35,5.24
CS(=O)(=O)c1cccc(-c2ccc3oc(C(N)=O)c(NC(=O)c4cccs4)c3c2)c1,7.71,6.5,5.71
CCCn1c(O)nnc1SCC(=O)Nc1cc(C(F)(F)F)ccc1Cl,6.43,4.55,6.33
Cc1cccc2nc(-c3ccc(-c4ccc(NC(=O)Nc5ccc(F)c(F)c5F)cc4)s3)[nH]c12,1.26,0.06,0.31
O=C(NCCN1CCC(c2ncc(-c3ccccc3)o2)CC1)c1ccc(NC(=O)c2ccc(Cl)cc2)cc1,0.84,2.19,1.19
c1ccc(-c2ccc3c(Nc4ccc5[nH]ccc5c4)ccnc3c2)nc1,-1.13,0.56,-0.96
COc1ccc(NC(=O)Nc2nc3ccccc3s2)cc1N1CCN(C)CC1,7.14,4.98,5.72
CCNC(=O)Nc1cccc(-c2cccc(-c3nc4cccc(C)c4[nH]3)c2)c1,4.32,2.2,3.06
CCOc1ccc2nc3cc([N+](=O)[O-])ccc3c(N)c2c1,6.85,7.59,2.01

SMILES,inhibition [1] [%],inhibition [2] [%],inhibition [3] [%]
Cc1ccc([S+]([O-])Cc2ccc(Cl)cc2)cc1 (stereo not drawn),-0.22,-0.65,1.2
CCCCNC(=O)[C@H](CC1CCCCC1)NC(=O)c1ccc(O)c(-c2cccc(C(F)(F)F)c2)c1,2.16,3.75,3.61
CC(C)CC(=O)N(Cc1ccc(-c2ccc(CNC3Cc4ccccc4C3)cc2)cc1)C1CCNCC1,8.37,5.79,10.6
COc1ccccc1-c1nc2c(ccc3nc(N)nc(N)c32)[nH]1,49.5,58.8,4.58
O=C1CCCN1CCCNCc1ccc(-c2ccc(-c3nc4cc(C(F)(F)F)ccc4[nH]3)s2)cc1,4.04,1.98,3.27
O=C(NCC1CCC(C(=O)NCCN2CCCCC2)CC1)c1ccc(O)c(-c2ccc(Cl)c(Cl)c2)c1 (stereo not drawn),-0.83,0.49,0.18
N=C(N)NC(=O)Nc1cc(Cl)c(Cl)c(C(F)(F)F)c1,2.87,3.46,1.58
COc1cccc2cc(C(=O)N[C@@H](CC(C)C)C(=O)N[C@H](/C=N/N(C)C(=O)OC(C)(C)C)CC(=O)OC(C)(C)C)oc12,2.84,3.79,3.79
Cc1ccc(C(O)CNc2ccnc(Nc3cccc(-c4csc(C)n4)c3)n2)cc1 (stereo not drawn),-0.56,-1.05,-1.54
O=C(Nc1cccc(C(F)(F)F)c1)Nc1ccc(F)c([N+](=O)[O-])c1,2.84,3.09,-0.74
Cc1cccc2nc(-c3cccc(-c4ccc(C(=O)N5CCCCC5C(C)O)cc4)c3)[nH]c12 (stereo not drawn),4.05,4.66,5.64
COc1ccc(Nc2nccc(N3CCC(NS(=O)(=O)c4ccc(NC(C)=O)cc4)C3)n2)cc1 (stereo not drawn),2.99,2.85,3.38
O=c1cc(NCCC(CNCc2ccc(Br)o2)NCc2cc(Br)cc(Br)c2)[nH]c2ccccc12 (stereo not drawn),8.13,8.45,6.87
Oc1ccc2[nH]c(-c3ccc(F)cc3F)nc2c1CN1CCC(O)(c2ccccc2)CC1,-0.28,-0.92,0.37
COC(=O)c1ccc(NC(=O)Nc2cccc(CCNCc3ccccc3)c2)cc1,-0.06,-0.8,-1.41
COc1ccccc1C1CCN(C2CCC(NC(=O)/C=C/c3ccc(F)c(F)c3)CC2)CC1 (stereo not drawn),-3.94,-1.53,-2.36
CCc1cn2c3c(cc(C(=O)N[C@@H](Cc4ccccc4)[C@H](O)CNC4CCC4)cc13)N(C)S(=O)(=O)CC2,2.42,5.19,1.83
COc1ccc2c(NN=Cc3ccc(N(C)C)cc3)ccnc2c1,10.8,10.8,8.44
CCCCc1nc2nc(N)nc(N)c2cc1CCC,1.72,6.46,1.5
O=C(Nc1cccc(-c2nn3ncccc3c2-c2ccnc(Nc3cccc(-c4cnco4)c3)n2)c1)c1c(F)cccc1F,6.24,7.13,2.26
CCc1c[nH]c2c(N3CCCC3=O)cc(C(=O)N[C@@H](Cc3ccccc3)[C@H](O)CNC3CCCCC3)cc12,7.8,6.05,9.77
O=c1cc(N2CCCNCC2)c(Cl)nn1Cc1ccc(NS(=O)(=O)c2ccc(Oc3ccccc3)cc2)cc1,10.6,8,8.55
N=C(N)NCCCC(=O)NCC(N)=O,5.44,8.67,2.28
